# Inconclusive results are not listed. A call without a number means that no potency is given here. Unmarked numbers belong to inactive results. Calls of active or inactive are those of the source. Calls follow the shape of the dose curve; as a rule, active = well fitted cell-killing curve with a large enough effect in the repeat runs; inconclusive = weak or mixed curves, or effect the other way; inactive = flat fitted curve, though single readings scatter.
# Assay: qHTS RealTime-Glo MT Cell Viability Assay in HEK293 cells - 16 hour (AID 1224872); also: nearly all actives have a fitted effect of over 50% in size; as to activity change, negative = cytotoxicity: top concentration of the series differs between compounds
# Conditions: RealTime-Glo luminescence; series mostly up to 76.8 µM
# Procedure, shortened: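 HEK293 cells seeded with NanoLuc/prosubstrate reagent, rested 5 h at 37 C, then dosed and kept at 37 C up to 40 h. Nonlytic real-time luminescence from viable cells read at 0, 8, 16, 24, 32 and 40 h.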
# Potency is read from the fitted curve at half-maximal effect.
SMILES,Potency,"activity change, negative = cytotoxicity"
BrCCCCCCBr,inactive,–
Nc1cnn(-c2ccccc2)c(=O)c1Cl,inactive,–
Fc1cc(Br)ccc1CBr,inactive,–
Nc1cc2c3c(c1)C(c1ccccc1)=N[C@@H](NC(=O)c1cccnc1)C(=O)N3CC2,inactive,–
O=[N+]([O-])c1cc(Cl)c(Cl)c(Cl)c1,inactive,–
CCCSC(=O)N(CCC)CCC,inactive,–
Cc1cc(C)c(C(=O)P(=O)(C(=O)c2c(C)cc(C)cc2C)c2ccccc2)c(C)c1,inactive,–
CC(Oc1ccc(Oc2ncc(C(F)(F)F)cc2Cl)cc1)C(=O)O (configuration not stated),inactive,–
Cc1coc2c1CCC(C)C2 (configuration not stated),inactive,–
CC(N)=S,inactive,–
CCN(CC)CCOC(=O)C(C)(c1ccccc1)c1ccccc1,inactive,–
O=C1c2ccccc2C(=O)c2ccccc21,–,16.4% [at 15.8 µM]
CCCCC(=O)Cl,inactive,–
CCC(=O)C(CCN(C)C)(c1ccccc1)c1ccccc1,inactive,–
c1cc2c(c(N3CCNCC3)c1)OCCO2,inactive,–
CCCSC(=O)Cl,inactive,–
N#CC(CCc1ccc(Cl)cc1)(Cn1cncn1)c1ccccc1 (configuration not stated),21.9 µM (active),–
CCOC(=O)NC(=S)Nc1ccccc1NC(=S)NC(=O)OCC,inactive,–
ClC(Cl)Br,inactive,–

SMILES,Potency,"activity change, negative = cytotoxicity"
C(CCOCC1CO1)COCC1CO1 (configuration not stated),inactive,–
OC(c1ccccc1)(c1ccccc1)C1CCNCC1,inactive,–
CCN(CC)C(=O)[C@@H]1C=C2c3cccc4[nH]cc(c34)C[C@H]2N(C)C1,inactive,–
NC(=S)C(N)=S,inactive,–
CNC(=O)O/N=C(\C)SC,inactive,–
N#CCBr,inactive,–
CCCCCCI,inactive,–
CC(CC(C#N)(c1ccccc1)c1ccccc1)N(C)C (configuration not stated),inactive,–
CS(=O)(=O)c1cc(C(F)(F)F)ccc1C(=O)c1cnoc1C1CC1,inactive,–
C[C@]1(O)CC[C@H]2[C@@H]3CCC4=CC(=O)CC[C@]4(C)[C@@]3(F)[C@@H](O)C[C@@]21C,inactive,–
O=C(Oc1ccc(Br)cc1)N1CCN2CCC1CC2,inactive,–
COc1cc2c(cc1OC)[C@@]13CCN4CC5=CCO[C@H]6CC(=O)N2[C@H]1[C@H]6[C@H]5C[C@H]43,inactive,–
CCCCCCBr,inactive,–
CCN(CC)C(C)C(=O)c1ccccc1 (configuration not stated),inactive,–
O=NN1CCCCC1,inactive,–
CN(N=O)C(N)=O,inactive,–
OCCSCSCCO,inactive,–
CCCCOC(=O)[C@@H](C)Oc1ccc(Oc2ccc(C#N)cc2F)cc1,13.7 µM (active),–

# — PubChem BioAssay (Tox21)
